Results as given in PubChem BioAssay AID425 (Sanford-Burnham Center for Chemical Genomics, 2006).
Where “and” joins values, the source holds several entries; their conditions need not be identical. Equal entries are not always repeated. Screen size: about 110,000 compounds; about 190 (0.17%) were called active. Rule as the data show it: active = inhibition above about 50%; inactive = the rest. For the sample, actives were picked, then their nearest neighbours and some compounds at random. Results with a measured potency or affinity are listed apart. Some compounds were tested as several samples or in several runs, with calls that do not always agree.

target: Dual specificity protein phosphatase 6 (Rattus norvegicus) (UniProt Q64346); test: MKP-3 phosphatase inhibitors, primary screen, biochemical, rat enzyme, in vitro (AID 425); conditions: recombinant MKP-3 phosphatase activity, fluorescence; at 20 µM; stronger effect = higher value;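 also: plate controls were vehicle for no effect and reference inhibitor for full effect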
Sequence (Q64346 whole entry, looked up): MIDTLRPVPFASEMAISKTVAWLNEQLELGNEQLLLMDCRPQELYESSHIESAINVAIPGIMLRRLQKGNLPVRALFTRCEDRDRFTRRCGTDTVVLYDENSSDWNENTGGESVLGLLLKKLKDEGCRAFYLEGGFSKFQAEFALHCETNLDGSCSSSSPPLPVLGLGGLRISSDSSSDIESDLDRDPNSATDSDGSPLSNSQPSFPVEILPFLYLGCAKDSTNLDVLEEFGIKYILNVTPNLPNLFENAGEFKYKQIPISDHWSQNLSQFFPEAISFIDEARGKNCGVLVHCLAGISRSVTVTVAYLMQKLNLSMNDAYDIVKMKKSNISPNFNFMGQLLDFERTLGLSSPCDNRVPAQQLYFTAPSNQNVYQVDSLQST

inhibition, inactive:
CCOc1ccc(-c2cc(OCC)c3c(C)oc(C)c3c(=[O+]CC)c2)cc1 3.9%
O=C1NN(c2ccccc2)C(=O)/C1=C/c1ccc(-c2cccc([N+](=O)[O-])c2)o1 6.9%
COc1ccccc1CNC(=O)C(NC(=O)C1CCCCC1)C(C)C (stereo unspecified) -3.5%
O=C(O)C1Nc2c(C(=O)N3CCCC3)cccc2C2C=CCC12 (stereo unspecified) 5%
COc1ccc(/C=C/C(=O)NCC(C)NC(=O)/C=C/c2ccc(OC)c(OC)c2)cc1OC (stereo unspecified) 1.7%
COc1ccc(NC(=O)C(=O)NCc2ccco2)cc1Cl -2.8%
CC1=C(C(=O)Nc2ccccc2)C(c2cccc(I)c2)NC(=S)N1 (stereo unspecified) 4.4%
Nc1ccc(S(=O)(=O)O)c2cccc(S(=O)(=O)O)c12 -2.3%
O=C(NCc1cccs1)C1CCN(S(=O)(=O)N2CCCC2)CC1 3.1%
O=c1/c(=C/c2ccc(-c3ccc([N+](=O)[O-])cc3Cl)o2)sc2nc3cc(Br)cnc3n12 1%
Cc1cc([N+](=O)[O-])ccc1N1C(=O)c2ccccc2C1=O -1.5%
O=C1NC(=S)S/C1=C/c1ccccc1OS(=O)(=O)c1ccccc1[N+](=O)[O-] 1.4%
COc1ccccc1C=C1C(=O)NC(=S)N(c2ccccc2F)C1=O 3%
Cc1ccc2[nH]c(C)c(CC(=O)N/N=C/c3cccnc3)c2c1 -2%
Cc1[nH]n2c(=O)cc(C(C)C)nc2c1-c1ccccc1 -5.8%
CN(C)CCC(=O)c1ccc(O)cc1 3.3%
O=C1OCCC1Sc1nc2ccccc2[nH]1 (stereo unspecified) -11%
COc1ccc(Cl)cc1C(=O)Nc1ccc(N(C)C)cc1 0.6%
O=C(O)c1cccc(NC2=C(Cl)C(=O)N(c3ccc(Cl)cc3)C2=O)c1 7.4%
CCCCCCCC(=O)N/N=C/c1c[nH]c2ccccc12 4.3%
CN(Cc1ccccc1)c1oc(-c2ccco2)nc1C#N -1.5%
CCOC(=O)c1sc2ncn(C(C)C(=O)OC)c(=O)c2c1C (stereo unspecified) -14.1%
O=C1C(=O)c2ccccc2C(O)=C1c1ccc([N+](=O)[O-])cc1 -1.5%
COc1cccc2c(Cl)cc(C)nc12 -2.4%
COc1ccc(N(Cc2cc3ccc(C)cc3[nH]c2=O)C(C)=O)cc1 -3.9%
COC(=O)c1ccc(C(=O)OC)c(N)c1 -12.2%
CCOC(=O)c1nc2ccccc2s1 -6.5%
CCOC(=O)c1sc2nc(SCC(=O)NCc3ccco3)n(Cc3ccccc3)c(=O)c2c1C -3.7%
CC(Oc1ccc(Cl)cc1Cl)C(=O)N1CCN(Cc2ccccc2)CC1 (stereo unspecified) -0.2%
O=C(O)COc1ccc2c(=O)c(-c3ccc(Cl)cc3)coc2c1 2%
Cc1c(Cl)cccc1NC(=O)C(=O)NCc1ccc2c(c1)OCO2 0.1%
O=C(NCCCn1ccnc1)c1cnn2c(C(F)(F)F)cc(-c3ccc(Br)cc3)nc12 2.4%
O=C1C(N2CCOCC2)=C/C(=N\S(=O)(=O)c2ccc(Cl)cc2)c2ccccc21 5.9%
c1ccc(Cn2ncc3c(N4CCN(c5ccccn5)CC4)ncnc32)cc1 6.4%
CCC(C(=O)NC1CCCC1)N(C(=O)Cn1nnc(-c2ccc(C)o2)n1)C(C)(C)C (stereo unspecified) -14.3%
Cn1c(/N=C/c2c(O)ccc3ccccc23)nc2ccccc21 -12.4%
COc1ccc(C(=O)/C=C/c2c(Cl)cccc2Cl)cc1 10.2%
CN(c1ccc(C(=O)N2CCCCC2)cc1)S(=O)(=O)c1ccccc1 2.4%
O=c1/c(=C/c2ccc(-c3ccc(Cl)cc3)o2)sc2nc3ccccc3n12 -1.6%
O=C(CSc1nc2ccc(N3C(=O)c4ccccc4C3=O)cc2s1)Nc1cccc([N+](=O)[O-])c1 14.1%
O=C1/C(=C/c2cc3c(cc2[N+](=O)[O-])OCO3)Sc2ccccc21 -0.9%
CCOCCOC(=O)C1=C(C)N(C)C(=O)NC1c1cc(Cl)c(O)c(OCC)c1 (stereo unspecified) -5.1%
CCC1=NN2C(=N)/C(=C/c3ccc(OCCOc4cccc(OC)c4)cc3)C(=O)N=C2S1 -1.7%
Cc1ccc(-c2nnc(NC(=O)Nc3ccc(Cl)c(Cl)c3)s2)cc1 -1.5%
O=C1c2ccccc2C(=O)N1/N=C/c1ccc(Cl)c([N+](=O)[O-])c1 -2.1%
COc1c(Cl)cc(C(=O)Nc2ccc(N3CCOCC3)cc2)cc1Cl 3.1%
O=C1N/C(=N\N=C\c2cccc([N+](=O)[O-])c2)SC1Cc1cccc(Cl)c1Cl (stereo unspecified) -3%
CCc1nn(CC(=O)NCCCN(CC)Cc2ccccc2)c(=O)c2cc3sccc3n12 2%
Cn1c(/C=C/c2ccc(Br)cc2)nc2ccccc2c1=O 0.8%
Cc1cc(-c2ccccc2)nc2cc(C(=O)Nc3ccc(Cl)cc3)nn12 3.4%
CCOC(=O)/C=C/CSc1nc2sc3c(c2c(=O)[nH]1)CCCC3 3.4%
O=C(O)C1C2C=CC(O2)C1C(=O)Nc1ccccc1C(F)(F)F (stereo unspecified) 4.5%
Cc1ccc(NC(=O)C(=O)NCC(C)C)cc1 -6.8%

inhibition, 55% (active) and 10.8% (inactive):
Cc1cc(C(=O)O)ccc1-n1c(C)ccc1C

inhibition, active:
O=C1NN(c2ccccc2)C(=O)/C1=C/c1ccc(Br)o1 75.8%
O=C(O)c1ccccc1-c1ccc(/C=c2\sc3nc4cc(Br)cnc4n3c2=O)o1 52.1%
O=C(Nc1ccccc1Cl)c1cccc(NC(=O)C(F)(F)F)c1 98.8%
O=C1NN(c2ccccc2)C(=O)/C1=C/c1ccc([N+](=O)[O-])o1 56.6%
Cc1cc(I)c2c(c1)C1C=CCC1C(C(=O)O)N2 (stereo unspecified) 103%
C=CCN1C(=O)/C(=C\c2ccc([N+](=O)[O-])o2)C(=O)NC1=S 95.8%
O=C1C=Cc2ccccc2/C1=N/Oc1ccc2noc3c2c1C(=O)c1ccccc1-3 65.3%
